The values that follow come from PubChem BioAssay.

The other results are listed elsewhere or left out. Unmarked numbers belong to inactive results. The source made the active and inactive calls.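 Rule for the calls: active = inhibition reaching about 45% at 4 µM in either replicate (limit read from the data); inactive = the rest.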

This experiment can be described thus: lowers stimulated NF-kB luciferase signal in Jurkat – cell-based, luminescence, single concentration, T-cell NF-kB inhibitor project, confirmation (AID 435020).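 Note: plate controls were PMA/ionomycin stimulated DMSO wells for no effect and unstimulated DMSO wells for full effect.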 The conditions noted are these: PMA/ionomycin-induced, 16 h, at 4 µM, hits give high values.
The term inhibition denotes the change of the read-out against control, counted positive when it falls. As for `O=C(COC(=O)c1ccc(F)cc1)NCC1COc2ccccc2O1` (stereo not given), the inhibition is 12.1%.
Then `O=C(/C=C/c1ccc([N+](=O)[O-])o1)NNC(=O)c1ccc(F)cc1`, with 45.4%; and `COc1ccc(C)c(Cn2c(-c3nonc3N)nc3ccccc32)c1`, with 44.8%.
Next, `O=C(NCC#CCSc1nnc(-c2cccc3ccccc23)o1)c1cccs1`: 62.8% (active).
Then `O=C(CCNC(=O)c1ccc(Br)cc1)Nc1cccc(S(=O)(=O)N2CCCCC2)c1`, with 0.65%; and `CC[C@]1(O)CC2CN(CCc3c([nH]c4ccccc34)[C@@](C(=O)OC)(c3cc4c(cc3OC)N(C=O)[C@H]3[C@@](O)(C(=O)OC)[C@H](OC(C)=O)[C@]5(CC)C=CCN6CC[C@]43[C@@H]65)C2)C1` (stereo not given in full), with 62.8% (active); and `CCOc1ccc2[nH]c3nc(SCC(=O)NC4CCCC4)nnc3c2c1`, with 14.2%.
Take `c1cnc(N2CCN(c3ccc4ccccc4n3)CC2)nc1`: the inhibition is -107%.
Then `Cc1cccc(-n2c(C)cc(/C=N\NC(=O)c3cccs3)c2C)c1`, with 6.7%; and `CCOc1cccc(/C=C/c2ccc3ccccc3n2)c1OC(C)=O`, with -131%.
Next, `Cc1nnc(N/N=C/c2ccccn2)[nH]c1=O`: 63.8% (active); `Cn1nccc1C(=O)NC1CCCc2c1cnn2-c1ccc(F)cc1F` (stereo not given): 76.3% (active).
For the compound `O=C(Nc1ccccc1Cl)/C(Cl)=C(\Cl)S(=O)c1ccccc1` (stereo not given), the inhibition was 59.8% (active).
On to `COc1ccccc1NC1=NC(c2ccc(Cl)cc2)N=C(N)N1` (stereo not given), for which the inhibition was 18.7%.
Regarding `Cc1cc(N)n2nc(-c3ccc(C(C)(C)C)cc3)cc2n1`, the inhibition is -164%.
Next, `CCN(CC)c1ccc(/C=N/NC(=O)c2cnccn2)c(O)c1`: -7.5%.
Turning to `COc1ccc(-n2ncc3c(N4CCc5ccccc54)ncnc32)cc1`, the inhibition was -93.4%.
Take `O=C(CSC(=S)N1CCCCC1)c1c(F)cccc1F`: the inhibition is -113%.
Then `Cc1ccc(NC(=O)c2csc3c2CCCC3)cc1`, with -157%.
Next, `Cc1ccc(-n2ncc3c2CC(C)(C)CC3NC(=O)Cc2c(C)noc2C)cc1` (stereo not given): -15.6%; `COc1ccc(CNS(=O)(=O)c2cc(-c3cc(C)no3)ccc2C(C)C)cc1`: 41.9%.
Next, `Cc1ccc2nc(-c3ccncc3)cc(C(=O)Nc3ccc(OC(F)F)cc3)c2c1`: 28.2%.
Consider `C=CCn1c(SCc2c(C)noc2C)nc2sc3c(c2c1=O)CCC(C)C3` (stereo not given), for which the inhibition was 27.9%.
Take `CC(C)Sc1ncnc2c1cnn2-c1ccccc1`: the inhibition is -138%.
Then `Cc1cc(=O)oc2cc(OCC3CC(c4ccccc4Cl)=NO3)ccc12` (stereo not given), with 54.6% (active).
Next, `C/C(=N\NC(=O)c1ccccc1F)c1ccccn1`: 4.3%; `COc1cc(/C=N/O)ccc1OCc1ccc([N+](=O)[O-])cc1`: -119%.
Then `CCCOc1ccccc1C1CC(=O)Nc2cc3c(cc21)OCO3` (stereo not given), with 62% (active); and `CCCOC(=O)c1[nH]c2c(c1C)C(=O)CC(c1cccs1)C2` (stereo not given), with 52.4% (active); and `COc1ccc(-c2csc(-c3cccs3)n2)cc1OC`, with -54.3%.
Turning to `Cc1ccccc1Nc1nc(N)nc(CSc2ccccc2)n1`, the inhibition was -82.8%.
Next, `Cc1ccc2nc(-c3ccc(NC(=O)CN(C)S(=O)(=O)c4ccccc4)cc3)sc2c1`: -82.4%; `Cc1ccc(S(=O)(=O)C2(S(=O)(=O)c3ccc(C)cc3)CCCC2)cc1`: 24.9%.
For the compound `COc1cc(N=Cc2c(O)[nH]c3ccccc23)cc(OC)c1OC`, the inhibition is -14%.
Then `O=C(Nc1ccc(CSc2ccccc2)cc1)c1ccc(CN2CCOCC2)cc1`, with 62.3% (active); and `CSc1nc(N(C)NC(=O)c2cccc(C)c2)c2ccccc2n1`, with 57.2% (active).
Take `O=C(NC(Nc1nc2ccc([N+](=O)[O-])cc2s1)(C(F)(F)F)C(F)(F)F)c1ccccc1`: the inhibition was 80.7% (active).
Consider `Cc1cccc(N(C)C(=O)c2cc3c(=O)[nH]c4ccc(C)cc4c3s2)c1`, for which the inhibition is 16.9%.
Then `Cc1ccc(O)c(NC(=O)COc2cc(C)ccc2C)c1`, with 0.55%.
Regarding `COc1ccc(NC(=O)/C(Cl)=C(/Cl)S(=O)Cc2ccc(C)cc2)cn1` (stereo not given), the inhibition was 100% (active).
